Data taken from PubChem BioAssay AID588473 (Sanford-Burnham Center for Chemical Genomics, 2011).
Screen size: about 350,000 compounds; about 1,600 (0.46%) were called active.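 The calls were made as follows: active = activation of at least 50%, plus an integration ratio under a set limit after plate pattern correction; inactive = the rest.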 Shown is part of a subset that was picked to be rich in actives.

tested on: CRF-binding protein / CRF receptor 2 complex (human); assay: agonists of CRF-BP/CRF-R2 complex, primary screen, cell-based, HEK293, calcium dye fluorescence, uHTS (AID 588473); details: calcium dye fluorescence (FLIPR), at 13.2 µM, hits give high values, percent of saturating CRF peptide response;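 also: plate controls were neutral control wells without compound for no effect and CRF at EC100 for full effect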

activation, inactive:
Cc1nn(C)cc1/C=C1\CCC/C(=C\c2cn(C)nc2C)C1=O 0.2%
O=C(OCc1cn(-c2ccc(Cl)c(Cl)c2)nn1)c1ccccc1Cl 5.3%
C/C(CC(=O)NC(C)(C)C)=N\NC(=O)c1ccco1 -2.93%
COc1cc(/C=C2\C(=N)N3N=C(CC(=O)N4CCOCC4)SC3=NC2=O)cc(OC)c1OC -0.4%
CCCS(=O)(=O)N1CCC(C(=O)NCCc2ccc(OC)c(OC)c2)CC1 -0.54%
COCCCNC(=S)NC(=O)c1ccc([N+](=O)[O-])cc1 -0.87%
Cc1cc(NS(=O)(=O)c2ccc(NC(=O)c3cccnc3)cc2)nc(C)n1 -0.63%
COc1cccc(N(CC(=O)NC2CCCC2)C(=O)Cn2nnc(-c3ccc(C)cc3)n2)c1 -0.55%
CCN(CC)S(=O)(=O)c1ccc(OC)c(NC(=O)CCc2c(C)noc2C)c1 -0.44%
COC(=O)c1ccc(C(=O)OC)c(NC(=S)N2CCN(c3cc(Cl)ccc3C)CC2)c1 2.16%
O=S(=O)(N/N=C\c1cccn1-c1ccccc1)c1ccc2ccccc2c1 -1.5%
Cc1noc(C)c1S(=O)(=O)N(C)Cc1ccccc1 -2.84%
O=C(COC(=O)C1(c2ccc(F)cc2)CCCC1)N1CCNC1=O -1.56%
CC(C)CCNC(=O)CC1C(=O)N(Cc2ccccc2)C(C)c2nc3ccccc3n21 (stereo unspecified) -1%
O=C(CCN1CCN(c2ccccc2)CC1)NNC(=S)Nc1ccccc1 -0.17%
Cc1ccc(C(=O)N/C(=C\c2cccs2)C(=O)NCCc2ccccn2)cc1C -0.29%
Cn1c2c(c(=O)n(C)c1=O)CN(Cc1ccco1)CN2 2.8%
O=C(NC(=S)NC1CCS(=O)(=O)C1)c1cccc([N+](=O)[O-])c1 (stereo unspecified) 0.96%
NS(=O)(=O)c1ccc(CNC(=S)NC(=O)c2ccco2)cc1 -6.68%
COc1cc(CNCc2ccc3c(c2)OCO3)c([N+](=O)[O-])cc1OC -1.29%
O=C(CCc1nc(-c2ccccc2)no1)Nc1cccc(C(=O)NC2CC2)c1 -1.3%
Cc1cc(=O)n2nc(N3CCCC(C(=O)NCc4ccc(Cl)cc4)C3)sc2n1 (stereo unspecified) -0.87%
COC(=O)Cc1cc(=O)oc2c(C)c(O)ccc12 2.46%
Cc1nn(CC(=O)NC2CCCCC2)c(=O)c2cccn12 -0.23%
COC(=O)c1cc(C(=O)OCC(=O)Nc2cc(C)on2)cc([N+](=O)[O-])c1 -3.69%
COCCCNCC(=O)Nc1sc(C)c(C)c1C(=O)OC -2.35%
COc1ccc(C(=O)NNC(=O)c2cc(C)[nH]n2)cc1 -0.62%
COc1ccc(/C=C(\C#N)C(=O)ONC2=NCCCCC2)cc1 -0.53%
COc1cccc2cc(S(=O)(=O)c3ccc(C)cc3)/c(=N/NS(=O)(=O)c3ccc(C)cc3)oc12 2.38%
CCCn1nc(NC(=O)C(C)C)c2cc3cc(OC)ccc3nc21 -3.44%
O=S1(=O)C=C(SCCN2CCCC2)c2ccccc21 0.69%
COC(=O)C1=C(C(=O)c2ccc(C)cc2)C(c2ccccc2)n2nnnc2N1 (stereo unspecified) -0.02%
O=S(=O)(Nc1ccc(-c2ccc(N3CCOCC3)nn2)cc1)c1cc(Cl)ccc1Cl 0.21%
CCCN(CC(=O)Nc1ccc(C(N)=O)cc1)CC(=O)Nc1ccccc1C -1.42%
CCCCn1c(=S)[nH]c2ncccc2c1=O 2.09%
CCCCN1CCNC1=S -0.03%
CCOc1ccc2nc(C(=O)N3CCCC(C)C3)sc2c1 (stereo unspecified) 0.48%
C=CCO/N=C/C1=C(O)C(C(=O)OC)C(C)(C)CC1=O (stereo unspecified) 3.2%
CN(NS(=O)(=O)c1cccs1)c1ncc(C(F)(F)F)cc1Cl -0.09%
CC(C(=O)N1CCN(c2ccccc2F)CC1)c1ccc([N+](=O)[O-])cc1 (stereo unspecified) -0.08%
O=C(c1cccs1)N1CCCC(c2nc(-c3ccc(F)cc3)no2)C1 (stereo unspecified) -3.55%
CCOc1cc(C=NNC(=O)CCCC(=O)NN=Cc2ccc(O)c(OCC)c2)ccc1O -2.14%
CC(C)(C)Nc1c(-c2cccs2)nc2ccccn12 -0.46%
CC(=O)Nc1ccc(C(=O)NNC(=O)CCCCC(=O)NNC(=O)c2ccc(NC(C)=O)cc2)cc1 -1.83%
Cc1ccc(C(=O)COC(=O)CCCC(=O)NC2CCCCC2)cc1[N+](=O)[O-] 1.32%
C=CCOc1ccc(C2/C(=C(\O)c3c(C)[nH]c(C(=O)OC)c3C)C(=O)C(=O)N2CCN(C)C)cc1 (stereo unspecified) -2.8%
CCc1ccc(NC(=O)CN2C(=O)COc3ccc(S(=O)(=O)N4CCCC4)cc32)cc1 -5.92%
CCc1ccc2oc(-c3ccc(N)cc3)nc2c1 0.69%
CCN(C(=O)Cc1nc(N)n[nH]1)C1(C(=O)Nc2ccccc2)CCCCC1 1.43%
CCCCN1C[C@H](c2ccc(Br)cc2)[C@@H](CC(=O)Nc2ccc(Br)cc2)C1=O -0.04%
CCC(=O)c1cc(F)ccc1OCC(=O)Nc1ccc2c(c1)OCCO2 0.29%
CCOc1cc(/C=N/NC(=O)c2c(C)nc3ccc(Cl)cn23)ccc1O -0.91%
CCOC(=O)NC(=O)C(=CNc1cccc(OC)c1)C(=O)NC(=O)OCC 2.88%
CC1(C)N=C(c2ccccn2)C(C)(C)N1O 2.11%
CC(C)n1c(CN2CCN(Cc3ccccc3)CC2)nc2ccccc21 1.04%
C=C(C)Cn1c(C)cc(C)c(S(=O)(=O)c2ccccc2C)c1=O -0.15%
COc1cc(OC)cc(C(=O)NCC(=O)OCC(=O)NC(C)CCc2ccccc2)c1 (stereo unspecified) -1.06%
C[C@@H]1NS(=O)(=O)c2cc(Cl)ccc2O[C@@H]1c1ccccc1 -1.15%
COc1ccc(N(CC(=O)Nc2ccc(F)c(F)c2)S(=O)(=O)c2c(C)[nH]c(=O)[nH]c2=O)cc1 -1.2%
CCCn1c(C)cc(/C=C(\C#N)C(=O)OCC(=O)N(C)c2c(N)n(Cc3ccccc3)c(=O)[nH]c2=O)c1C -1.33%
COc1ccc(OCCCn2cccc2/C=C2/C(=N)N3OC(C)=CC3=NC2=O)cc1 4.44%
Cc1cccc(N2CCN(C(=O)c3cnn4c(C(F)F)cc(-c5ccccc5)nc34)CC2)c1C -0.01%
CCOC(=O)c1ccc(N/C(=N/S(=O)(=O)c2ccccc2)c2ccccc2)cc1 -1.91%
C=C1CCN([C@@H](Cc2ccccc2)C(=O)N2CCOCC2)S(=O)(=O)c2ccccc21 1.4%
CC(C)OC(=O)C(C#N)c1nc2ccccc2nc1N1CCN(Cc2ccccc2)CC1 (stereo unspecified) 4.17%
O=C1CCC/C=C/C[C@@H](CC(=O)N(CCO)Cc2ccccc2)C(=O)NC[C@H](c2ccccc2)O1 -0.44%
CCCCCCSc1ccc([C@@H]2[C@@H]3C(=O)N(CC)C(=O)[C@@H]3[C@]3(C(=O)OC)CCCCN23)cc1OC 5.06%
C[C@H]1NS(=O)(=O)c2cc(Cl)ccc2O[C@@H]1c1ccccc1 -0.01%
CN(Cc1cc2cc(F)ccc2[nH]1)Cc1nc(-c2cnccn2)no1 -0.56%
COc1ccc(-c2c(-c3cc(OC)cc(OC)c3)n(C)c3ccc(-c4ccn[nH]4)cc23)cc1 2.7%
COc1ccccc1C(=O)Nc1ccccc1C(=O)Nc1ccccc1 0.57%
Cc1cccc(CN2CCN(Cc3cnn(-c4ccccc4F)c3)CC2CCO)n1 (stereo unspecified) -2.69%

activation, active:
Cc1onc(-c2ccccc2)c1C(=O)NNC(=S)NC(=O)c1ccc(F)cc1 181%
CCOc1ccc2nc(/N=C/c3nc(-c4ccccc4)oc3O)sc2c1 191%
Cc1cccc(C)c1N1CCN(S(=O)(=O)N2CCCCC2)CC1 152%
Cc1ccc2c(c1)nnc1nnc(SCC(=O)O)n12 187%
CC1=CC(=C(C#N)c2nc3ccccc3s2)C=C(C)N1c1ccc(F)cc1F 119%
Cc1cc(NS(=O)(=O)c2ccc(NC(=O)c3cccc(OC(F)F)c3)cc2)nc(C)n1 73.2%
CCN(CC)c1ccc2oc(=O)c(C)nc2c1 111%
CCc1ccccc1N1CN(Cc2ccco2)CNC1=S 80.2%
N#Cc1c(-c2ccc(F)cc2)cc(C2CC2)nc1SCC(=O)c1cccs1 76.4%
Cc1ccc(O)c(NC(=S)NC(=O)COc2ccc(Br)cc2)c1 195%
Cc1cccn2c(=O)c(/C=C3\SC(=S)N(CC(C)C)C3=O)c(NCCCOC(C)C)nc12 83%
Cc1ccc(Cl)cc1N1CCN(C(=O)c2cccc3c(=O)c(C)c(-c4ccccc4)oc23)CC1 63.6%
CC1=C/C(=N\S(=O)(=O)c2ccccc2)C(C(C)C)=CC1=O 81.3%
C=CCC1=C/C(=C\c2c(N)n3nc(CC(=O)N4CCOCC4)sc3nc2=O)C=C(OC)C1=O 83.2%
CCOc1ccc2nc(N3CCCN(C(=O)Nc4ccccc4C)CC3)c(C#N)cc2c1 53.4%
O=C(Nc1ccccc1)c1ccccc1NC(=O)C(F)(F)F 55.4%
CCN(CC)c1ccc2cc(C(N)=O)/c(=N\NC(=O)c3ccncc3)oc2c1 264%
N#C/C(=C\c1ccc(N2CCOCC2)o1)C(=O)N1CCOCC1 57.8%
COc1cccc(-c2nnc(NC(=O)c3ccc(S(=O)(=O)N(CC(C)C)CC(C)C)cc3)o2)c1 98.1%
